# The list is not random: actives were taken first. Their share in the collection is about 12%.
# Sfp PPTase inh – qHTS Assay for Inhibitors of Bacillus subtilis Sfp phosphopantetheinyl transferase (PPTase) | 310,000 tested, 3.5% active | Biochemical Sfp PPTase activity, qHTS | Potency, µM, without a hit: largest response in the series, negative = inhibition, usual class: inhibitors;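 further: the enzyme is Sfp with the accession as filed and its product quenches rhodamine fluorescence; potency means the concentration at half of the fitted maximal effect; 0% = enzyme reaction without inhibitor and -100% = no enzyme wells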
#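 Buffer: 50 mM Hepes-Na pH 7.6, 10 mM MgCl2, 0.01% Nonidet P-40, 0.01% BSA. Enzyme 15 nM, pre-exposed to compound 15 min; substrates then added and fluorescence change tracked over 30 min.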
# HP1b binding inh – HTS for Inhibitors of HP1-beta Chromodomain Interactions with Methylated Histone Tails. 390,000 tested, 0.56% active. AlphaScreen HP1-beta / biotin-H3K9me3 peptide binding. Potency, µM (top dose mostly 114 µM), for inactives: at the top dose activity change, negative = inhibition, actives largely listed as inhibitors. Chromobox protein homolog 1 (Homo sapiens), P83916. AID 540317, 2011; further: potency means the concentration at half of the fitted maximal effect; nearly all actives have a fitted effect of over 70% in size
#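 HP1-beta protein (50 nM final) preincubated 30 min at room temperature with biotinylated H3(1-18)K9me3 peptide (50 nM) in PBS pH 7.4, 0.01% Tween-20, then compound added for 30 min. AlphaScreen streptavidin donor/nickel chelate acceptor beads (10 ug/mL final), 30 min dark, luminescence read.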
# G9a inh-1 – qHTS Assay for Inhibitors of Histone Lysine Methyltransferase G9a; Histone-lysine N-methyltransferase EHMT2 (Homo sapiens), Q96KQ7; G9a H3K9 monomethylation, AlphaScreen, 2 h; Potency, µM (series often up to 102 µM), for inactives: top-dose activity, negative = inhibition, actives largely listed as inhibitors; 350,000 tested, 8.8% active; AID 504332, 2011; further: potency means the concentration at half of the fitted maximal effect; on the % scale 0 is the no-effect control and ±100 the full control effect; nearly all actives have a fitted effect of over 75% in size
#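 Compounds were preincubated with 20 nM G9a for 15 min, after which biotinylated H3K9 peptide (500 nM) and SAM (20 uM) started a 2 h room-temperature reaction. Monomethylated product was quantified by antibody-based AlphaScreen chemiluminescence.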
# BAZ2B block – qHTS Assay for Inhibitors of BAZ2B; Bromodomain adjacent to zinc finger domain protein 2B (Homo sapiens), Q9UIF8; AlphaScreen BAZ2B-H3K14Ac peptide displacement; Potency, µM (top dose mostly 114 µM), for the others: at the top dose activity change, negative = inhibition, most hits filed as inhibitors; 360,000 tested, 4.4% active; further: potency means the concentration at half of the fitted maximal effect; on the % scale 0 is the no-effect control and ±100 the full control effect; nearly all actives have a fitted effect of over 60% in size
#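 AlphaScreen displacement of biotin-H3(5-23)K14Ac peptide (50 nM final) from BAZ2B (50 nM final) in PBS pH 7.4, 0.01% Tween-20; complex preformed 30 min RT, then compounds (top 110 uM) 30 min RT, beads 20 min dark.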
# JMJD2A Tudor – qHTS Assay for Inhibitors of JMJD2A-Tudor Domain; Potency, µM (series often up to 114 µM), inactives show at the top dose activity change, negative = inhibition, hits mostly inhibitors; 390,000 tested, 4.4% active; Lysine-specific demethylase 4A (Homo sapiens), O75164; AlphaScreen JMJD2A-Tudor / H3K4me3 peptide binding; further: potency means the concentration at half of the fitted maximal effect; on the % scale 0 is the no-effect control and ±100 the full control effect; nearly all actives have a fitted effect of over 50% in size
# JMJD2E confirm – Confirmation qHTS Assay for Inhibitors of Human Jumonji Domain Containing 2E (JMJD2E). AID 2677, 2010. 140 tested, 93% active. Potency, µM (highest dose often 56.8 µM), inactives show at the top dose activity change, negative = inhibition, most hits filed as inhibitors. Recombinant JMJD2E, FDH-coupled NADH fluorescence (FDH is formaldehyde dehydrogenase). shares compounds with JMJD2A Tudor
# FDH inh – Counterscreen for JMJD2E Inhibitors: qHTS Assay for Inhibitors of Formaldehyde Dehydrogenase (FDH) | shares compounds with JMJD2A Tudor | FDH enzyme assay, NADH fluorescence kinetic | Potency, µM (series often up to 56.7 µM), for inactives: at the highest dose activity, negative = inhibition, usual class: inhibitors | 140 tested, 10% active | AID 2680, 2010
# G9a inh-2 – qHTS Assay for Inhibitors of Histone Lysine Methyltransferase G9a: Hit Confirmation | G9a H3K9 monomethylation, AlphaScreen, 2 h | 370 tested, 89% active | shares compounds with JMJD2A Tudor | Potency, µM, actives largely listed as inhibitors | AID 588344, 2011; further: potency means the concentration at half of the fitted maximal effect; nearly all actives have a fitted effect of over 65% in size
# An asterisk follows results filed as active; ? = inconclusive; nt = not tested or not shown; ! = repeats disagree; [ ] = another dose, or the depositor's remark. The call rests on the fitted dose curve; in most records, active means well fitted curve in the direction sought with a large enough effect; inconclusive means small, poorly fitted or top-dose-only effect, or another doubt; inactive means no such curve, though single readings can be large; an effect the other way counts as inactive or inconclusive.
SMILES,Sfp PPTase inh,HP1b binding inh,G9a inh-1,BAZ2B block,JMJD2A Tudor,G9a inh-2,others
COc1cc2nc3occc3c(OC)c2cc1OC,20.2%,38.2%,10.3%,?,-9.3%,nt,
Cc1ccc(C(=O)NNC(=O)c2ccncc2)cc1C,16.7%,39.8%,26.7%,8.1%,-4.3%,nt,
Cc1c(C(=O)C(=O)N2c3ccc(F)cc3CCC2C)c2ccccc2n1C (stereo not given),2.9%,12.8%,-43.2%,-23.9%,-15.9%,nt,
CCN(CC(=O)Nc1ccc(NC(C)=O)cc1)Cc1c(O)ccc2cc(Br)ccc12,-16.9%,70.8µM*,1.78µM*,50.1µM*,50.1µM*,0.448*,
Cc1ccc(N2C(=O)CC(Sc3ncn[nH]3)C2=O)cc1C (stereo not given),50.1µM*,-61.6%,2µM*,?,10µM*,nt,JMJD2E confirm=7.08µM*;FDH inh=0.224µM*
O=C(c1cc(C2CC2)on1)N1CCN(C(c2ccccc2)c2ccccc2)CC1,1.0%,43.3%,?,-6.3%,-16.2%,nt,
CCOc1ccc(NC(=O)CN2CCN(CC(=O)c3ccc(OCC)cc3)CC2)cc1,-5.6%,45.6%,2.82µM*,8.5%,?,5.64*,
COc1ccc(-c2csc(NC(=O)CCn3cnc4ccccc4c3=O)n2)cc1OC,-29.3%,0.9%,13.2%[0.501 µM],-35.8%,-20.3%,nt,
O=C(c1cn(-c2ccccc2)nc1-c1ccccc1)N1CCN(c2ccccn2)CC1,7.6%,14.2%,16.5%[59 µM],?,-28.0%,nt,
Cc1onc(-c2ccccc2)c1C(=O)Nc1nnc(COc2ccc(Cl)cc2)s1,7.08µM*,?,?,-34.6%,?,0.796*,
CCOc1ccc(NC(=O)CN2CCN(CC(=O)c3ccc(OC)c(OC)c3)CC2)cc1,8.3%,-0.1%,2.51µM*,8.1%,?,44.7*,
COC(=O)c1ccccc1NC(=O)CSc1nc2sc3c(c2c(=O)[nH]1)CCCC3,nt,?,?,?,56.2µM*,4.08*,
Cc1ccc(C(=O)N/C(=C/c2ccc(Cl)cc2)C(=O)NCC2CCCO2)cc1 (stereo not given),2.0%,33.2%,21.9%[59 µM],6.2%,3.0%,nt,
COC(=O)/C(=C1/OC(=O)C(c2ccccc2)=C1O)c1ccccc1,-8.0%,nt,nt,nt,nt,nt,
CCN(CC)c1ccc(NC(=O)c2cc(OC)cc(OC)c2)c(C)c1,5.1%,-33.7%,2.51µM*,39.8µM*,?,3.16*,
CCN(CC)c1ccc(NC(=O)CN2CCN(S(=O)(=O)c3cc(Cl)ccc3OC)CC2)cc1,-5.4%,?,8.91µM*,50.1µM*!,39.8µM*,3.98*,
Cc1ccc(NC(=O)CN(C)Cc2c(O)ccc3ccccc23)cc1,-17.4%,-12.3%,1.41µM*,-32.6%,79.4µM*,0.632*,
CCOC(=O)c1ccc(S(=O)(=O)N2CCN(Cc3cc4c(cc3O)OCO4)CC2)cc1,nt,11.4%,0.398µM*,-33.6%,-21.1%,0.893*,
CCn1c(SCC(=O)N2CCCC2)nnc1-c1ccc(N)cc1,-9.8%,-7.4%,1.12µM*,0.2%,11.6%[11.4 µM],1.59*,

# Screening results as filed in PubChem BioAssay.
